This note sets out measurements from PubChem BioAssay (Tox21).

Records with an inconclusive call do not appear. Values without a mark were called inactive. Activity calls are given as the source filed them. Calls follow the shape of the full dose curve.
% is scaled to controls: 0 for no effect and ±100 for the full control effect.

The experiment is described as follows: qHTS assay for small molecule disruptors of the mitochondrial membrane potential - cell viability (AID 720634).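 Also: human HepG2 liver cancer cells; nearly all actives have a fitted effect of over 20% in size.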 The settings on record: HepG2 viability, ATP luminescence (CellTiter-Glo), 1 h; series mostly up to 83.2 µM; activity change, negative = cytotoxicity: at the top concentration. In short, it runs like this: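 Luminescence from CellTiter-Glo (ATP content) gave viability in HepG2 cells, read in the same wells as the MMP dye assay after 1 hr compound exposure at 37 C.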
As to `C=C(C)C(=O)OCCC(F)(F)C(F)(F)C(F)(F)C(F)(F)C(F)(F)C(F)(F)F`, the “activity change, negative = cytotoxicity” value is 10.4%.
Same read-out and setting: then `CC1CCc2nccnc21` (stereo unspecified), with -5.39%.
Take `O=C(C(=O)c1ccco1)c1ccco1`: the “activity change, negative = cytotoxicity” value is 8.27% [at 95.3 µM].
For the compound `CC1C(C)(C)C2=C(C(=O)CCC2)C1(C)C` (stereo unspecified), the “activity change, negative = cytotoxicity” value was -12.5%.
`Cc1cccc2sc(N)nc12`: the “activity change, negative = cytotoxicity” value is 5.09% [at 95.3 µM].
In the case of `O=c1[nH][nH]c(=O)c2cc([N+](=O)[O-])ccc12`, the “activity change, negative = cytotoxicity” value was 5.02% [at 95.3 µM].
`CCCCCCOC(=O)CCCCC`: the “activity change, negative = cytotoxicity” value is 4.92%.
Take `O=NN(CCCl)C(=O)NCCCl`: the “activity change, negative = cytotoxicity” value was 7.82%.
Same read-out and setting: then `O=S(=O)(O)CO`, with 10.8%.
Take `CC(C)(O)c1coc(S(=O)(=O)NC(=O)Nc2c3c(cc4c2CCC4)CCC3)c1`: the “activity change, negative = cytotoxicity” value is 3.92%.
`Nc1ccn([C@H]2CS[C@@H](CO)O2)c(=O)n1`: the compound was called inactive.
On to `Nc1ccc(S(=O)(=O)NCc2ccccc2)cc1`, for which the “activity change, negative = cytotoxicity” value was -1.28%.
Take `Nc1ccc(N=Nc2ccc(N)cc2)cc1`: the “activity change, negative = cytotoxicity” value is -0.625%.
Same read-out and setting: the result for `O=c1[nH]c2cc(C(F)(F)F)c(N3CCOCC3)cc2n(CP(=O)(O)O)c1=O` reads 6.47%.
The same measure, in the same setting: then `CC(O)Cn1cnc2c1c(=O)n(C)c(=O)n2C` (stereo unspecified), with -1.52% [at 39.1 µM]; and `CCN(CC)CCOC(=O)C(c1ccccc1)c1ccccc1`, with 0.916%.
For the compound `O=C(O)CN1C(=O)c2cccc3cccc(c23)C1=O`, the “activity change, negative = cytotoxicity” value was 5.62%.
As for `CC(C)COC(=O)COc1cc(Cl)c(Cl)cc1Cl`, the “activity change, negative = cytotoxicity” value is 10.4%.
Consider `C[C@H](CS)C(=O)N1CCC[C@H]1C(=O)O`, for which the “activity change, negative = cytotoxicity” value was -2.15%.
For `CCCCCCC(CO)CCCC` (stereo unspecified), the “activity change, negative = cytotoxicity” value was -11.5%.
For `CC(=O)OC(C)C[N+](C)(C)C` (stereo unspecified), the “activity change, negative = cytotoxicity” value is -11.2% [at 39.1 µM].
For `CN=C(N)NC(=O)Nc1c(C)cccc1C`, the “activity change, negative = cytotoxicity” value was 8.71%.
In the case of `CSSc1ccoc1C`, the “activity change, negative = cytotoxicity” value was 5.56%.
`CCCCCCCC(=O)OCCCCCC`: the “activity change, negative = cytotoxicity” value was 4.27%.
Still for that read-out and setting: then `CC(C)(C)S`, with -4.46% [at 95.3 µM]; and `BrC(Br)C(Br)Br`, with 5.04%.
